Assay [1] is described as follows: qHTS assay to identify small molecule antagonists of the glucocorticoid receptor (GR) signaling pathway - cell viability counter screen (AID 720693). Further: nearly all actives have a fitted effect of over 55% in size. Further: potency means the concentration at half of the fitted maximal effect.
Assay [2] in a line: qHTS assay for identifying genotoxic compounds that show differential cytotoxicity against isogenic chicken DT40 cell lines with known DNA damage response pathways - wild type cell line (AID 743012). Further: nearly all actives have a fitted effect of over 60% in size. Further: potency means the concentration at half of the fitted maximal effect. The method, boiled down: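 Viability of DNA repair-proficient chicken DT40 cells was assessed by CellTiter-Glo luminescence following 40 h compound exposure at 37 C/5% CO2.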
Assay [3] in a line: qHTS assay for identifying genotoxic compounds that show differential cytotoxicity against isogenic chicken DT40 cell lines with known DNA damage response pathways - Rev3 mutant cell line (AID 743014). Further: nearly all actives have a fitted effect of over 55% in size. Further: potency means the concentration at half of the fitted maximal effect.
Assay [4] can be described thus: qHTS assay for identifying genotoxic compounds that show differential cytotoxicity against isogenic chicken DT40 cell lines with known DNA damage response pathways - Rad54/Ku70 mutant cell line (AID 743015). Further: nearly all actives have a fitted effect of over 60% in size. Further: potency means the concentration at half of the fitted maximal effect.
Assay [5] can be described thus: qHTS assay to identify small molecule antagonists of the androgen receptor (AR) signaling pathway using the MDA cell line - cell viability counter screen (AID 743041; further: nearly all actives have a fitted effect of over 45% in size; further: potency means the concentration at half of the fitted maximal effect). The method in brief: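 Compound exposure lasted 16 h at 37C in MDA-kb2 AR-luc cells stimulated with R1881. Protease-based CellTiter-Fluor reagent was applied for the final 30 min and fluorescence measured.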

The nature of assay [6]: qHTS assay to identify small molecule antagonists of the thyroid receptor (TR) signaling pathway - cell viability counter screen (AID 743064). Further: nearly all actives have a fitted effect of over 50% in size. Further: potency means the concentration at half of the fitted maximal effect. The method in brief: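 CellTiter-Fluor readout, 30 min at 37 °C/5% CO2, following 23.5 h incubation of GH3.TRE-Luc cells with test compound and 1 nM T3 (final).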
Assay [7] is described as follows: qHTS assay to identify small molecule antagonists of the thyroid receptor (TR) signaling pathway (AID 743065). Further: nearly all actives have a fitted effect of over 55% in size. Further: potency means the concentration at half of the fitted maximal effect. The method in brief:
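GH3.TRE-Luc rat pituitary cells (two TREs driving luciferase) were dosed with compound, then stimulated with 1 nM T3 (final) for 23.5 h at 37 C. ONE-Glo luminescence was the read-out, with CellTiter-Fluor fluorescence as the cytotoxicity counter-screen.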

Assay [8] relates to thyroid hormone receptor (rat, GH3 cells). As to the kind of experiment: qHTS assay to identify small molecule agonists of the thyroid receptor (TR) signaling pathway (AID 743066; calls by dose curve).
Assay [9] can be described thus: qHTS assay to identify small molecule antagonists of the estrogen receptor alpha (ER-alpha) signaling pathway using the BG1 cell line - cell viability counter screen (AID 743081).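 Further: compound given together with 17beta-estradiol as the ER stimulus; nearly all actives have a fitted effect of over 45% in size.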 Further: potency means the concentration at half of the fitted maximal effect.
Assay [10] has as its target Aromatase (Homo sapiens) (UniProt P11511). As to the kind of experiment: qHTS assay to identify aromatase inhibitors (AID 743083). Further: nearly all actives have a fitted effect of over 55% in size. Further: potency means the concentration at half of the fitted maximal effect.
Assay [11] is described as follows: qHTS assay to identify small molecule antagonists of the estrogen receptor alpha (ER-alpha) signaling pathway - cell viability counter screen (AID 743074; calls by dose curve; further: nearly all actives have a fitted effect of over 45% in size; further: potency means the concentration at half of the fitted maximal effect).
Assay [12] concerns the target Estrogen receptor (Homo sapiens) (UniProt P03372). Briefly: qHTS assay to identify small molecule agonists of the estrogen receptor alpha (ER-alpha) signaling pathway (AID 743075; calls by dose curve; further: potency means the concentration at half of the fitted maximal effect).
Assay [13] shares this target. As to the kind of experiment: qHTS assay to identify small molecule agonists of the estrogen receptor alpha (ER-alpha) signaling pathway using the BG1 cell line (AID 743079). Further: nearly all actives have a fitted effect of over 20% in size. Further: potency means the concentration at half of the fitted maximal effect. To be noted: BG1Luc4E2 cells, ERE-luciferase agonist, 22 h; activation: at 70.3 µM (top of the series).
Assay [14] is described as follows: qHTS assay to identify small molecule antagonists of the estrogen receptor alpha (ER-alpha) signaling pathway using the BG1 cell line (AID 743080; calls by dose curve;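 further: BG1 cells stimulated with 17beta-estradiol alongside compound; nearly all actives have a fitted effect of over 25% in size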). To be noted: BG1Luc4E2 ERE-luciferase antagonist mode, luminescence; activity change, negative = inhibition: at 70.3 µM (top of the series). The method, boiled down: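 BG1-Luc-4E2 cells (endogenous full-length ER-alpha, 4xERE luciferase) hormone-starved 5 days in charcoal-stripped FBS, plated 4,000/well for 24 h, then compound plus 17beta-estradiol for 21.5 h at 37 C; ONE-Glo luminescence read.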

The target in assay [15] is Estrogen receptor (Homo sapiens) (UniProt P03372). As to the kind of experiment: qHTS assay to identify small molecule antagonists of the estrogen receptor alpha (ER-alpha) signaling pathway (AID 743069; active means well fitted curve in the direction sought with a large enough effect in the signal ratio in the repeat runs, not every such curve was filed as active; inconclusive means weak or mixed curves, or effect the other way; inactive means no such curve, though single readings can be large or run the other way; the % refers to the signal ratio; further: potency means the concentration at half of the fitted maximal effect). The method, boiled down:
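In this cell-based reporter format, GripTite HEK293 cells harbouring ER-alpha-UAS-bla were grown overnight with 2% charcoal-stripped FBS, dosed with DMSO-dissolved compounds, then challenged with 17beta-estradiol. After 18 hr at 37C, beta-lactamase activity was detected by FRET fluorescence.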

Assay [16] in a line: qHTS assay to identify small molecule antagonists of the androgen receptor (AR) signaling pathway - cell viability counter screen (AID 743033; further: nearly all actives have a fitted effect of over 45% in size; further: potency means the concentration at half of the fitted maximal effect).
Assay [17] has as its target Androgen receptor (Homo sapiens) (UniProt P10275). Briefly: qHTS assay to identify small molecule agonists of the androgen receptor (AR) signaling pathway using the MDA cell line (AID 743040; further: nearly all actives have a fitted effect of over 20% in size). The method, boiled down: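 Testing was done with the MDA-kb2 AR-luc line, a human breast carcinoma stably transfected with MMTV-luciferase containing AR and GR response elements. Cells were exposed 16 h at 37C before ONE-Glo luminescence detection.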

The target is the same in assay [18]. As to the kind of experiment: qHTS assay to identify small molecule antagonists of the androgen receptor (AR) signaling pathway using the MDA cell line (AID 743042). The method, boiled down: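 MDA-kb2 breast carcinoma cells carrying MMTV-luciferase (AR/GR responsive) were co-treated with compounds and the agonist R1881 for 16 h at 37C. Inhibition read as ONE-Glo luminescence; CellTiter-Fluor fluorescence measured in parallel for cytotoxicity.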

Values joined by “and” are separate entries in the source; they are usually repeats but may differ in a detail not shown here. Identical values can stand only once. Active and inactive are the calls of the source. Unless noted, the call rests on the fitted dose curve; in most records, active means well fitted curve in the direction sought with a large enough effect in the repeat runs; inconclusive means weak or mixed curves; inactive means no such curve, though single readings can be large; an effect the other way counts as inactive or inconclusive.

Sequence of Aromatase (Homo sapiens) (P11511 whole entry, looked up): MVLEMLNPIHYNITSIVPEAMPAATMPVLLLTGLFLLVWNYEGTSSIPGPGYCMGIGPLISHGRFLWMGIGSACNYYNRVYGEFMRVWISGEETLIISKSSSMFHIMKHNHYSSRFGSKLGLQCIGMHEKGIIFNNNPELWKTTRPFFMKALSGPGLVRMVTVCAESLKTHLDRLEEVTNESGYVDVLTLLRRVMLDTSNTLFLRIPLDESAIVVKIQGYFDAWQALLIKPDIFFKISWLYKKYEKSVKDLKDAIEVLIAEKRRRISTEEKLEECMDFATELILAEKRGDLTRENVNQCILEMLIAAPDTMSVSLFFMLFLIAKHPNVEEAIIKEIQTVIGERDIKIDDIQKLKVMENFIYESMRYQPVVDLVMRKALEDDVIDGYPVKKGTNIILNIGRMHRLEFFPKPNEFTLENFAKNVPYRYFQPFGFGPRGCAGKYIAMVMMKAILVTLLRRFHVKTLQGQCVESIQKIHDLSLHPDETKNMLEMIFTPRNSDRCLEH
Sequence of Estrogen receptor (Homo sapiens) (P03372 whole entry, looked up): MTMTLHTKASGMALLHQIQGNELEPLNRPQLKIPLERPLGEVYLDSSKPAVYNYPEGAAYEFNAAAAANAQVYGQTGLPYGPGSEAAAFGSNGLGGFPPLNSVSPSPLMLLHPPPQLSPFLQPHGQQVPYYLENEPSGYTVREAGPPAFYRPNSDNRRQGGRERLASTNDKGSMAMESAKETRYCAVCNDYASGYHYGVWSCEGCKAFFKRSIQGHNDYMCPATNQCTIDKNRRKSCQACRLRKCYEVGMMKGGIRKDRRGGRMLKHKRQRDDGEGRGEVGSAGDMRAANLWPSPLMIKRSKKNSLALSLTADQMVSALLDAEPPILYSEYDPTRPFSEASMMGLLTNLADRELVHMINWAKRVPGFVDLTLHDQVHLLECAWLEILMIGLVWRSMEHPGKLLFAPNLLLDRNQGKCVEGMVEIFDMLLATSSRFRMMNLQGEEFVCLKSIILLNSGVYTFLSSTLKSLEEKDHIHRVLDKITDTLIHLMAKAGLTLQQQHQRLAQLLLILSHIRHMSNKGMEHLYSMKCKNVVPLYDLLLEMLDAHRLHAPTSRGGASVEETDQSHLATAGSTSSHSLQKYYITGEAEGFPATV
Sequence of Androgen receptor (Homo sapiens) (P10275 whole entry, looked up): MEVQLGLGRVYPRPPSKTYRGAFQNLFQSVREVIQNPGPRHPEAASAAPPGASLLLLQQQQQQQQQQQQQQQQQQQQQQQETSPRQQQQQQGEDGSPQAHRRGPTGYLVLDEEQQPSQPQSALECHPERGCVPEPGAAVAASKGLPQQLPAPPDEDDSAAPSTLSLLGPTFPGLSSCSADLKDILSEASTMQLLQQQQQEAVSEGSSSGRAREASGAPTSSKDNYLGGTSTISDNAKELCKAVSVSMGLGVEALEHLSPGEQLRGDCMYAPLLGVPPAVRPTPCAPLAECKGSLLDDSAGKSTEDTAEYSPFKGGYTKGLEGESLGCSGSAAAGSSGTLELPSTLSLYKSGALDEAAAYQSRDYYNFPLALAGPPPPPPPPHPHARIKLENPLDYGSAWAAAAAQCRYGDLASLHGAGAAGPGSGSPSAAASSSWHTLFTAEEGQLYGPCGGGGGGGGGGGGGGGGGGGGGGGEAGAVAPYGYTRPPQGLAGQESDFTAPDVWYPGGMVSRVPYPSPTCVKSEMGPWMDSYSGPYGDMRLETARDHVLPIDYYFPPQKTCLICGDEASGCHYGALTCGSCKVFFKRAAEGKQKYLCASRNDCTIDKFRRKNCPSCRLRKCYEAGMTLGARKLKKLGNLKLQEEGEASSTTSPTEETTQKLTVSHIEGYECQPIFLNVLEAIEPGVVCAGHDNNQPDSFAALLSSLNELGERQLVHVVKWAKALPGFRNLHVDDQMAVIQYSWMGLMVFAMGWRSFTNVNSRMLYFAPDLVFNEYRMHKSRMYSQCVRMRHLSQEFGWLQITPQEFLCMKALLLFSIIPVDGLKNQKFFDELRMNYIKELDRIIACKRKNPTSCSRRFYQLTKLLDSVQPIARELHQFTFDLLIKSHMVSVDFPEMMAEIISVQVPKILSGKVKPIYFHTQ

`CCCCCCC(C)Nc1ccc(Nc2ccccc2)cc1` (stereo unspecified): the Potency was 49 µM (active) in [1]; 17.2 µM (active) in assay [2]; 15.4 µM (active) in assay [3]; 17.2 µM (active) in [4]; 61.1 µM (active) in [6]; 43.3 µM (active) in [7]. The Potency entry in assay [5], in [8], in assay [9] and in assay [10] was “inactive” in each case.
Turning to `c1ccc(Nc2cccc3ccccc23)cc1`, the Potency in assay [1] is 44.2 µM (active); in assay [2], 69.5 µM (active); in assay [3], 61.9 µM (active) and 61.1 µM (active); in assay [4], 55.2 µM (active) and 61.1 µM (active); in assay [6] it was 69.5 µM (active); in [7], 69.5 µM (active). In addition, the Potency in assay [12] is 44.2 µM [inconclusive] (active) and 17.4 µM [activator] (active); in assay [13], 13.9 µM (active) and 9.69 µM (active); in assay [10], 43.8 µM (active) and 61.1 µM (active). For the same compound, the Potency result in assay [5], in [8], in [11], in assay [14] and in [9] was “inactive” each time.
`CCCCCCOc1cc(C)c(O)c(C)c1C`: the Potency in assay [1] was 49.6 µM (active); in assay [2], 19.6 µM (active); in assay [3], 22 µM (active); in [4], 15.5 µM (active); in assay [6] it was 49.2 µM (active); in assay [7] it was 55.1 µM (active). The Potency in assay [10] is 43.8 µM (active). Moreover, the Potency entry in assay [5], in [8], in assay [11], in assay [12], in assay [13] and in assay [9] was “inactive” each time.
Regarding `CNCC[C@H](Oc1cccc2ccccc12)c1cccs1`, the Potency entry in [1] is “inactive”. Besides, the Potency in [2] is 5.31 µM (active); in assay [3] it was 9.44 µM (active); in assay [4], 9.44 µM (active); in assay [6], 7.5 µM (active); in assay [7], 7.5 µM (active).
Take `Cc1c(-c2ccc(O)cc2)n(Cc2ccc(OCCN3CCCCCC3)cc2)c2ccc(O)cc12`: the Potency entry in assay [1] and in assay [11] was “inactive” each time. Besides, the Potency in [2] was 11.9 µM (active); in assay [3], 13.3 µM (active); in assay [4], 13.3 µM (active); in assay [6], 9.44 µM (active); in assay [10], 0.0211 µM (active).
For the compound `CCN(CC)CCNc1ccc(CO)c2sc3ccccc3c(=O)c12`, the Potency result in assay [1], in [11], in [12] and in [10] was “inactive” in each case. The Potency is 0.841 µM (active) in [2]; 0.298 µM (active) in assay [3]; 0.237 µM (active) in assay [4]; 26.6 µM (active) in [5]; 4.73 µM (active) in assay [6]; 1.06 µM (active) in assay [7]. The values for the Potency in assay [15] and in assay [9] were 30.1 µM [inconclusive] (active) and 13.3 µM (active), respectively.
Regarding `O=Nc1ccc(NO)cc1`, the Potency result in assay [1], in assay [2], in [3], in assay [4], in assay [16] and in assay [6] was “inactive” throughout. Also, the Potency result in assay [7], in assay [8], in [15], in assay [11], in assay [12] and in assay [13] was “inactive” each time. Moreover, the Potency result in assay [14], in assay [9] and in assay [10] was “inactive” throughout.
Take `Cc1occc1SSc1ccoc1C`: the Potency entry in assay [1], in [16], in assay [5], in [8], in assay [11] and in assay [9] was “inactive” each time. The Potency was 19.3 µM (active) in assay [2], 19.3 µM (active) in assay [3], 15.4 µM (active) in [4] and 30.6 µM (active) in assay [10].
Turning to `O=C1c2c(O)ccc([N+](=O)[O-])c2C(=O)c2c([N+](=O)[O-])ccc(O)c21`, the Potency in assay [1] is 8.63 µM (active); in [2] it was 13.6 µM (active); in assay [3], 6.8 µM (active); in [4], 5.4 µM (active); in assay [16], 6.85 µM (active); in [6] it was 6.8 µM (active). For the same compound, the Potency in [7] is 6.8 µM (active); in assay [11], 38.5 µM (active); in [9], 30.4 µM (active); in assay [10] it was 6.06 µM (active). Further, the Potency entry in [8] was “inactive”.
Take `C(=C/c1ccccc1)/c1ccccc1`: the Potency entry in [1], in assay [2], in [3], in [4], in assay [16] and in [6] was “inactive” each time. The Potency entry in assay [7], in [8], in assay [15], in [11], in assay [12] and in assay [13] was “inactive” in each case. Moreover, the Potency result in assay [14], in [9] and in assay [10] was “inactive” throughout.
Turning to `CNC(=O)c1cc(Oc2ccc(NC(=O)Nc3ccc(Cl)c(C(F)(F)F)c3)cc2)ccn1`, the Potency in assay [1] is 19 µM (active); in assay [2] it was 4.73 µM (active); in [3], 5.31 µM (active); in [4] it was 5.31 µM (active); in [16] it was 16.9 µM (active); in assay [7], 5.96 µM (active). The Potency in [15] was 6.01 µM [inconclusive] (active); in [11], 21.3 µM (active); in assay [10], 11.9 µM (active). Also, in [12], the Potency result is “inactive”.
Take `CCCCOc1ccc(C(=O)CCN2CCCCC2)cc1`: the Potency entry in assay [1], in assay [15], in [11], in assay [12], in [9] and in assay [10] was “inactive” throughout. The Potency in [2] was 0.717 µM (active); in assay [3] it was 1.27 µM (active); in assay [4] it was 1.01 µM (active); in [5], 10.6 µM (active); in [6], 5.07 µM (active); in [7], 3.59 µM (active). Further, the Potency in [13] is 4.52 µM (active).
`CN(C)c1ccc(N=NS(=O)(=O)O)cc1`: the Potency result in [1], in assay [17], in assay [7] and in assay [8] was “inactive” each time. The Potency was 22.9 µM (active) in [2]; 26.1 µM (active) in assay [3]; 22 µM (active) in assay [4]; 14.4 µM (active) in [5]; 23.7 µM (active) in [18].
`CN(Cc1cc(Br)cc(Br)c1N)C1CCCCC1`: the Potency entry in assay [1], in [5], in [8], in assay [11], in assay [12] and in [14] was “inactive” in each case. Besides, the Potency result in assay [9] and in assay [10] was “inactive” in each case. Further, the figures for the Potency in assay [2], in assay [3] and in assay [4] were 10.6 µM (active), 6.68 µM (active) and 10.6 µM (active), respectively.

(Values after PubChem BioAssay (Tox21).)
